For experiment [1], the target named is Serine/threonine-protein kinase PAK 4 (Homo sapiens) (UniProt O96013). The note with it: at 1 µM.
Experiment [2] shares this target. As to conditions: at 10 µM.
In experiment [3] the target is Serine/threonine-protein kinase PAK 5 (Homo sapiens) (UniProt Q9P286). As to conditions: at 1 µM.
Experiment [4] concerns the target Serine/threonine-protein kinase PAK 6 (Homo sapiens) (UniProt Q9NQU5). The note with it: at 1 µM.
Experiment [5] concerns the target PAS domain-containing serine/threonine-protein kinase (Homo sapiens) (UniProt Q96RG2). The note with it: at 10 µM.
The target in experiment [6] is Activated CDC42 kinase 1 (Homo sapiens) (UniProt Q07912). The note with it: at 1 µM.
For experiment [7] the target is unchanged. The note with it: at 10 µM.
In experiment [8] the target is ALK tyrosine kinase receptor (Homo sapiens) (UniProt Q9UM73). As to conditions: at 1 µM.
For experiment [9] the target is unchanged. The note with it: at 10 µM.
The target of experiment [10] is T1, Activin receptor type-1B (Homo sapiens) (UniProt P36896).
T1 sequence (whole entry): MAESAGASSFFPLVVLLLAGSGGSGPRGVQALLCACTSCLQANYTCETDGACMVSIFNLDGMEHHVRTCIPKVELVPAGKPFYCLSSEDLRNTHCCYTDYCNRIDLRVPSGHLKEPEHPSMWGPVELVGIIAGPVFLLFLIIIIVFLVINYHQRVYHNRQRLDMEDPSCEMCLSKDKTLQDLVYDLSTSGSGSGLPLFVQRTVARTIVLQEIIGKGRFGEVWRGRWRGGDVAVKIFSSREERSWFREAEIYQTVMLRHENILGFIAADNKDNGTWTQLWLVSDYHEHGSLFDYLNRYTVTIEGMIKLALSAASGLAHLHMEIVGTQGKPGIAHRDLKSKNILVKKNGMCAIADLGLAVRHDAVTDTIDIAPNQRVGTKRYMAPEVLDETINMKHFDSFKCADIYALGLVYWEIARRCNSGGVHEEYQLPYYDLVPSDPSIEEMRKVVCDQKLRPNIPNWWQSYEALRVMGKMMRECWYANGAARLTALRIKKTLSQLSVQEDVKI
As to conditions: at 1 µM.

Experiment [11] concerns the target T1, Activin receptor type-1B (Homo sapiens). As to conditions: at 10 µM.
Experiment [12] deals with T2, AMP-activated protein kinase (AMPK) alpha-1/beta-1/gamma-1 (Homo sapiens) (UniProt P54619+Q9Y478+Q13131). As to conditions: at 1 µM.
Experiment [13] addresses T2, AMP-activated protein kinase (AMPK) alpha-1/beta-1/gamma-1 (Homo sapiens). As to conditions: at 10 µM.
Experiment [14] deals with T3, AMP-activated protein kinase, AMPK (Homo sapiens) (UniProt P54646+O43741+P54619+Q9UGJ0+Q9Y478+Q13131+Q9UGI9). The note with it: at 1 µM.
The target of experiment [15] is T3, AMP-activated protein kinase, AMPK (Homo sapiens). As to conditions: at 10 µM.
For experiment [16], the target named is T4, NUAK family SNF1-like kinase 1 (Homo sapiens) (UniProt O60285).
T4 sequence (whole entry): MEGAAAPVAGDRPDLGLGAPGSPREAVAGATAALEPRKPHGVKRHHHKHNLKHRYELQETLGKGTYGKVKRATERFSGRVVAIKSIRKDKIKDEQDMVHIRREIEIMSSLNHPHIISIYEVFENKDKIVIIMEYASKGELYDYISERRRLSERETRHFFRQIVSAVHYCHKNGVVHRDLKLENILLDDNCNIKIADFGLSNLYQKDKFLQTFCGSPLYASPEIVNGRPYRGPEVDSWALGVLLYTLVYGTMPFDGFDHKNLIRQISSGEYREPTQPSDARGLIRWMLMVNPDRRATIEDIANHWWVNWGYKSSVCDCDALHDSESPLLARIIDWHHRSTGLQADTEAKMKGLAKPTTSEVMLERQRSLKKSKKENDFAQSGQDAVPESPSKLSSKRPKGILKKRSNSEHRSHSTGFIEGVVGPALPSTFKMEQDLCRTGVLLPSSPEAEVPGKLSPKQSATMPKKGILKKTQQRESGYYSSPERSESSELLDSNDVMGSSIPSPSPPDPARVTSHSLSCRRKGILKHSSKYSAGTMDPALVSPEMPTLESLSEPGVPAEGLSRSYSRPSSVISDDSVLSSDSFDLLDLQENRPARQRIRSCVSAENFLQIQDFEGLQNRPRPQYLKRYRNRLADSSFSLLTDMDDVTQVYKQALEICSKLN
The note with it: at 1 µM.

For experiment [17], the target named is T4, NUAK family SNF1-like kinase 1 (Homo sapiens). The note with it: at 10 µM.
The target of experiment [18] is T5, Mitogen-activated protein kinase kinase kinase 5 (Homo sapiens) (UniProt Q99683).
T5 sequence (whole entry): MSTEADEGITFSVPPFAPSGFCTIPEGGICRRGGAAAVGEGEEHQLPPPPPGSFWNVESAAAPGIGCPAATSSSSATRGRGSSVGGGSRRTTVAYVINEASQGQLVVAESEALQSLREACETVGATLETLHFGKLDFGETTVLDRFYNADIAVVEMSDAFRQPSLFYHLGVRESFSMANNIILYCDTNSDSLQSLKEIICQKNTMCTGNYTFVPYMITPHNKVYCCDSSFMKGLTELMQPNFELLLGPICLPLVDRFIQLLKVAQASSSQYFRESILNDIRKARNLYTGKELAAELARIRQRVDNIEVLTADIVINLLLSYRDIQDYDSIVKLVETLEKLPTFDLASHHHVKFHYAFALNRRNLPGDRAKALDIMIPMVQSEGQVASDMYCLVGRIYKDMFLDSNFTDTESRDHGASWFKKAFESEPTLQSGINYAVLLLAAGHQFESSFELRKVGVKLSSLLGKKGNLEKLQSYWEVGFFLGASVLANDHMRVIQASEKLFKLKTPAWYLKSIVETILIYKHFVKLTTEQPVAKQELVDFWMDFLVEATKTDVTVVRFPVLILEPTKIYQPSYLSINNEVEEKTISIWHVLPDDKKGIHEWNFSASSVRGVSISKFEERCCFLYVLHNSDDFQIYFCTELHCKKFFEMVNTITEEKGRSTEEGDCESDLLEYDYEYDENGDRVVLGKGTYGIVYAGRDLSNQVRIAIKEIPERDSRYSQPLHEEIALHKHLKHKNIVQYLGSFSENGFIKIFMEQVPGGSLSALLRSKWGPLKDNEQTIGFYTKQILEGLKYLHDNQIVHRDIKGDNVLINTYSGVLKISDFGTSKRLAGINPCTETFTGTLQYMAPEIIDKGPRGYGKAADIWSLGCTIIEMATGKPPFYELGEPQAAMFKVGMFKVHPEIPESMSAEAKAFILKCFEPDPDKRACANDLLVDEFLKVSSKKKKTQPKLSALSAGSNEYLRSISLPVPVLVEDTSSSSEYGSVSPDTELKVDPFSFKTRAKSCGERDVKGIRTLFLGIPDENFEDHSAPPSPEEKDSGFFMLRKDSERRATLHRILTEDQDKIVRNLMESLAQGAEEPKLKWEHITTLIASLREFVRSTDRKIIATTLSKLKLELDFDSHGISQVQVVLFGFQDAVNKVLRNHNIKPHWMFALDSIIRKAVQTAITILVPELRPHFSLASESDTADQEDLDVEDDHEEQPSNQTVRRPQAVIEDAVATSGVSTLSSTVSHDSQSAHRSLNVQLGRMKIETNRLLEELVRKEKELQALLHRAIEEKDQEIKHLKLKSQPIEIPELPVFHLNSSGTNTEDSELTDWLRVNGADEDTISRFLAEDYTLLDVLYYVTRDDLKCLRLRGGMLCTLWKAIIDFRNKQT
The note with it: at 1 µM.

Experiment [19] has as its target Serine/threonine-protein kinase PAK 5 (Homo sapiens) (UniProt Q9P286). As to conditions: at 10 µM.
The target of experiment [20] is Serine/threonine-protein kinase PAK 6 (Homo sapiens) (UniProt Q9NQU5). As to conditions: at 10 µM.

The structures appear in SMILES notation.

Sequence of Serine/threonine-protein kinase PAK 4 (Homo sapiens) (O96013 whole entry, looked up): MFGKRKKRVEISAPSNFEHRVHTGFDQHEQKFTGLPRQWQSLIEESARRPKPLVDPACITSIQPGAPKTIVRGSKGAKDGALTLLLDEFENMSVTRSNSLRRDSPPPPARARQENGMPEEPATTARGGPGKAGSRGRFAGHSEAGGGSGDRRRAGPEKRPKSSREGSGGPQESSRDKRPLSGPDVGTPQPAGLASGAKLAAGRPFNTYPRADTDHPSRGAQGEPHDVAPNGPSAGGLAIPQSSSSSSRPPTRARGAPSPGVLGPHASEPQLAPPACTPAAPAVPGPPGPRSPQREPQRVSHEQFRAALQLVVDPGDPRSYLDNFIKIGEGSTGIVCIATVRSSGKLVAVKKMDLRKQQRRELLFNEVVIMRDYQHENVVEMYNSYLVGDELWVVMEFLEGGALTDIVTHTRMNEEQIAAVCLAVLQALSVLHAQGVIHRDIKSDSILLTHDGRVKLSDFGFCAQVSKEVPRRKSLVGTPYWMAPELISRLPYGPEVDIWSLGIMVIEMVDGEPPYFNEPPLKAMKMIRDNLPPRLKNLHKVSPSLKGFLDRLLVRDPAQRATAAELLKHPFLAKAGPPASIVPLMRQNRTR
Sequence of PAS domain-containing serine/threonine-protein kinase (Homo sapiens) (Q96RG2 whole entry, the tested form may be a part): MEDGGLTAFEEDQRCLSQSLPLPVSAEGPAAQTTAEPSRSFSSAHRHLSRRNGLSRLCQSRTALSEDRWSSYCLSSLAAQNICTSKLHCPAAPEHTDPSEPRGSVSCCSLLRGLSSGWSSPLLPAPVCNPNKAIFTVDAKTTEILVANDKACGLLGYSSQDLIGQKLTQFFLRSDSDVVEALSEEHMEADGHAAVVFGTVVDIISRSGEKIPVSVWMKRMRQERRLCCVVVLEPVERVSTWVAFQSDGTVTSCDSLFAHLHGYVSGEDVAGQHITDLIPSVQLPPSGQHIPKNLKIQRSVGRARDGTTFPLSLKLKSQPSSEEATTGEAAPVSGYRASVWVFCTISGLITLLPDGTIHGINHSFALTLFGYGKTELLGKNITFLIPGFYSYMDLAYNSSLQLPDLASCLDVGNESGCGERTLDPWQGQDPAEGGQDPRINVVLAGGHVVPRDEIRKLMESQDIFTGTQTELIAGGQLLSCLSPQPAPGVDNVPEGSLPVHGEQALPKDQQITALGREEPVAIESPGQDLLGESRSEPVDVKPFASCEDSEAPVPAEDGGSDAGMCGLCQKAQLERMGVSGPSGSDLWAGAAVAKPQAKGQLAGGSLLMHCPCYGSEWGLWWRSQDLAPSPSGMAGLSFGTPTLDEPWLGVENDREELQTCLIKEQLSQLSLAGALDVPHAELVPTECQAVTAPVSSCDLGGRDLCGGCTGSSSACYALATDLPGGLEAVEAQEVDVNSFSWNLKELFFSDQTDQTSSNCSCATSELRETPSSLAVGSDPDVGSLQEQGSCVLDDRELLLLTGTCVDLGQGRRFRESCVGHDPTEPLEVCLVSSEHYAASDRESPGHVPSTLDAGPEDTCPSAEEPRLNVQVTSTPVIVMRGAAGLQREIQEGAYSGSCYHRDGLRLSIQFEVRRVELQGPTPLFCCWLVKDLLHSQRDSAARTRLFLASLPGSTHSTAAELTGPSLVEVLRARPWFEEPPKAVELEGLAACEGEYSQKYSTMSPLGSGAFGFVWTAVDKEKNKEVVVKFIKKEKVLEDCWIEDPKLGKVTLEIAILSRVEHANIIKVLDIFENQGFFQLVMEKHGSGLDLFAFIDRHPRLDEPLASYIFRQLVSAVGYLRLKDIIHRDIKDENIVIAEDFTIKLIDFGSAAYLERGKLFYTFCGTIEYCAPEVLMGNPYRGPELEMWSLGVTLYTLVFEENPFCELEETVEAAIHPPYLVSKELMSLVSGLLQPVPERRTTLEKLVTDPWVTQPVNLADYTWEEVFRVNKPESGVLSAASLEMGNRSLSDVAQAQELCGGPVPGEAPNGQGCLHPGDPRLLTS
Sequence of Serine/threonine-protein kinase PAK 6 (Homo sapiens) (Q9NQU5 whole entry, looked up, the tested form may be a part): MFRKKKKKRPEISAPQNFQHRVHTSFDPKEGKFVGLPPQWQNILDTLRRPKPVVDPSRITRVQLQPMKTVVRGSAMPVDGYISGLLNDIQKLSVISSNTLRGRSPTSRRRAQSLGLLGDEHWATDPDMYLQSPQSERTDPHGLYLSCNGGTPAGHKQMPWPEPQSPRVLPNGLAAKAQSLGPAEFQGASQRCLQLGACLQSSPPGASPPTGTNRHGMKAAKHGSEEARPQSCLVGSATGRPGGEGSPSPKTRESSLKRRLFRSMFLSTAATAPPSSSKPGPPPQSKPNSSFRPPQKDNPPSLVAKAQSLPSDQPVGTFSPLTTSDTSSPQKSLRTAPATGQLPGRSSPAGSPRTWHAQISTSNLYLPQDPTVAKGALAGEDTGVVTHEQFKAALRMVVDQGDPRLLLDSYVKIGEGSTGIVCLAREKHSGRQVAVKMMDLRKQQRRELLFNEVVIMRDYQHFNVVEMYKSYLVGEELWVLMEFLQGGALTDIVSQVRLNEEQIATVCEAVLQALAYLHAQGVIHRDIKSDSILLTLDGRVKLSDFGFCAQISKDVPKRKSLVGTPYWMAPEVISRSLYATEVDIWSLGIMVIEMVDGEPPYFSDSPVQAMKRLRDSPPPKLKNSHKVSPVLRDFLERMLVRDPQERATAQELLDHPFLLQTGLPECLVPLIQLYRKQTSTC
Sequence of Activated CDC42 kinase 1 (Homo sapiens) (Q07912 whole entry, looked up): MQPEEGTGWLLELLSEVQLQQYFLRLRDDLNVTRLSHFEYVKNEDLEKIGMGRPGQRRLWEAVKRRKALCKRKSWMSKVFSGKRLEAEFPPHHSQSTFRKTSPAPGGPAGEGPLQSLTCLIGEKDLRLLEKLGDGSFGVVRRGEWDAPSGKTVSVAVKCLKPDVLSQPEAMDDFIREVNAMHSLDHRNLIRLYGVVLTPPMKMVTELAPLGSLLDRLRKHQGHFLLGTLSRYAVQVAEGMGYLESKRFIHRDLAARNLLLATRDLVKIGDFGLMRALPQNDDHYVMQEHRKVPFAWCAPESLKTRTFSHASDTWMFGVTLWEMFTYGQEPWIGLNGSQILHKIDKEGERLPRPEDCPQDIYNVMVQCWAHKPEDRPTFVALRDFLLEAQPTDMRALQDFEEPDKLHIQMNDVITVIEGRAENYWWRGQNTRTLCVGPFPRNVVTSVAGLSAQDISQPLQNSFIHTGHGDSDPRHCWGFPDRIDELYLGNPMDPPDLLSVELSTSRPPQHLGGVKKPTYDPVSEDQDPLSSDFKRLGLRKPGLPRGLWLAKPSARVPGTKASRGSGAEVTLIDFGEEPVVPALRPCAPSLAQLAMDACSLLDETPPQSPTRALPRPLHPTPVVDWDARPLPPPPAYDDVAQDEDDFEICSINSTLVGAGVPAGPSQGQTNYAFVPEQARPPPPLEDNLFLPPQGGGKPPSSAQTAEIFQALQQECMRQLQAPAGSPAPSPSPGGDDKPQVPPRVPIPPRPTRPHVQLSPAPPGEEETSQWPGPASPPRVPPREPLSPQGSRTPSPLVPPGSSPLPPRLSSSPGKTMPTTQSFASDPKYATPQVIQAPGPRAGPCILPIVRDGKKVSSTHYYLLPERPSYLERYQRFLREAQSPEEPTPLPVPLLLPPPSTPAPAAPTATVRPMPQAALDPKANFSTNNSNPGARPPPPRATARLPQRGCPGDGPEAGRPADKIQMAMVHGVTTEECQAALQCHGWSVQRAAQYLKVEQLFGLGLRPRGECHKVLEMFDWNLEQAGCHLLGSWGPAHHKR
Sequence of Serine/threonine-protein kinase PAK 5 (Homo sapiens) (Q9P286 whole entry, looked up): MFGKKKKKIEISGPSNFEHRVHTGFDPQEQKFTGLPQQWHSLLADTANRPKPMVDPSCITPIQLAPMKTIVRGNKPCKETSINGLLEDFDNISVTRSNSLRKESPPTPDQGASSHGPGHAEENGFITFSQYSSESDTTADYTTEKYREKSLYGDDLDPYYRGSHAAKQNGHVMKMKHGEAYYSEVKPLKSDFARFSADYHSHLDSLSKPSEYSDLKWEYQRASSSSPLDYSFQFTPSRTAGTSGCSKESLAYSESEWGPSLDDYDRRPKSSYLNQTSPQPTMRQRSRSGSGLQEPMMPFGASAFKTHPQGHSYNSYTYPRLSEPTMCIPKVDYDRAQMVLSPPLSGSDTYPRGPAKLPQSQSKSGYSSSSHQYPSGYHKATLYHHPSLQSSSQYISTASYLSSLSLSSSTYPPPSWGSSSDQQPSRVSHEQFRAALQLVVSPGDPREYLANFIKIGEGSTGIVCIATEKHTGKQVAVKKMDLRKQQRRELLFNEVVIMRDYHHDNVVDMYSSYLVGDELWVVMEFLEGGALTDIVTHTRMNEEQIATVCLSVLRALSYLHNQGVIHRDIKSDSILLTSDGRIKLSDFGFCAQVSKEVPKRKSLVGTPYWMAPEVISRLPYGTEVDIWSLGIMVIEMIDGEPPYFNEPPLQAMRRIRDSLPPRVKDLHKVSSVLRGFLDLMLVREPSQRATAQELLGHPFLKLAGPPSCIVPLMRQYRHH

Take `Cn1nc2c3c(cccc31)C(=O)c1ccccc1-2`: the residual activity was 97% in experiment [1]; 87% in experiment [2]; 86% in experiment [3]; 108% in experiment [4]; 95% in experiment [5]; 61% in experiment [6]. In addition, the residual activity in [7] is 31%; in experiment [8], 72%; in experiment [9], 45%; in experiment [10], 104%; in experiment [11] it was 109%; in experiment [12], 91%. The residual activity stood at 73% in experiment [13]; 81% in experiment [14]; 85% in experiment [15]; 57% in experiment [16]; 31% in [17]; 71% in experiment [18].

For the molecule `c1ccc(-c2n[nH]c3c2oc2ccccc23)cc1`, the residual activity in [1] amounted to 95%; in [2], 83%; in experiment [3], 83%; in [19], 86%; in experiment [5], 77%; in [6] it was 65%. For the same molecule, the residual activity came out at 51% in [7]; 84% in experiment [8]; 32% in [9]; 134% in [10]; 99% in [11]; 89% in experiment [12]. Moreover, the residual activity in experiment [13] was found to be 49%; in experiment [14], 91%; in experiment [15], 47%; in experiment [16] it was 89%; in [17], 65%; in experiment [18], 95%.

As for `CC(=O)c1ccc(N2CCOCC2)cc1O`, the residual activity in [1] came out at 100%; in experiment [2], 90%; in [3] it was 97%; in experiment [19], 91%; in experiment [4], 95%; in [20] it was 107%. Also, the residual activity in [5] was found to be 88%; in experiment [6], 94%; in experiment [7] it was 73%; in experiment [8], 80%; in [9], 93%; in experiment [10], 129%. The residual activity in [11] was found to be 106%; in experiment [12], 102%; in [13], 90%; in [16] it was 97%; in experiment [17], 92%; in [18], 92%.

As to `Oc1ccc(-c2nc(-c3ccc(F)cc3)c(-c3ccncc3)[nH]2)cc1`, the residual activity in experiment [1] came out at 107%; in experiment [2], 96%; in [3], 99%; in experiment [19] it was 85%; in experiment [4], 88%; in experiment [20] it was 84%. In addition, the residual activity in experiment [5] turned out to be 34%; in [6], 81%; in [7] it was 27%; in experiment [8] it was 83%; in experiment [9], 82%; in experiment [10], 57%. Further, the residual activity is 8% in experiment [11]; 102% in experiment [12]; 86% in [13]; 109% in [14]; 86% in experiment [15]; 122% in experiment [16]. Further, the figures for the residual activity in experiment [17] and in experiment [18] were 93% and 92%, respectively.

As for `COc1cccc(-c2cc(=O)c3ccccc3o2)c1N`, the residual activity is 105% in [1]; 96% in experiment [2]; 122% in [3]; 99% in [19]; 96% in experiment [4]; 89% in experiment [20]. The residual activity in [5] turned out to be 101%; in experiment [6] it was 83%; in [7] it was 70%; in experiment [8], 95%; in experiment [9] it was 83%; in [10], 111%. For the same molecule, the residual activity in [11] worked out at 108%; in experiment [12] it was 101%; in experiment [13], 96%; in [14], 98%; in experiment [15], 94%; in experiment [16], 109%. The residual activity worked out at 93% in [17] and 119% in experiment [18].

For `COc1ccc(OC)c2c(=S)c3ccccc3[nH]c12`, the residual activity in experiment [1] was determined as 95%; in [2] it was 90%; in experiment [3] it was 115%; in experiment [19], 101%; in experiment [4], 95%; in experiment [20], 80%. The residual activity in experiment [5] turned out to be 102%; in experiment [6] it was 83%; in [7] it was 57%; in [8], 79%; in [9], 76%; in experiment [10] it was 90%. In addition, the residual activity in experiment [11] is 117%; in [12], 90%; in experiment [13], 81%; in [15] it was 87%; in experiment [16], 103%; in [17], 84%. The residual activity in [18] amounted to 96%.

With `O=C1NC(=O)/C(=C\c2ccc3nccnc3c2)S1`, the residual activity in experiment [1] was 95%; in experiment [2] it was 86%; in experiment [3], 86%; in experiment [19], 99%; in experiment [4] it was 92%; in experiment [20] it was 94%. Also, the residual activity in experiment [5] is 11%; in experiment [6], 84%; in experiment [7], 66%; in experiment [8], 49%; in experiment [9], 46%; in experiment [10], 115%. Also, the residual activity in experiment [11] was 93%; in experiment [12] it was 94%; in [13], 45%; in experiment [14], 108%; in experiment [15], 56%; in experiment [16], 90%. In addition, the results for the residual activity in experiment [17] and in experiment [18] were 81% and 78%, respectively.

The values above are taken from ChEMBL document CHEMBL2218924, “A broad activity screen in support of a chemogenomic map for kinase signalling research and drug discovery” (Biochem J, 2013).
